The whole screen tested about 580,000 compounds, of which about 6,100 (1.1%) were called active. About 15% were inconclusive and are not listed. Many of the other results were omitted from the sample, so actives are more common in it than they were. A number with no mark means an inactive call. Calls follow the shape of the dose curve; as a rule, active = well fitted inhibition curve with a large enough effect; inconclusive = small, poorly fitted or top-dose-only effect, or another doubt; inactive = no such curve, though single readings can be large or run the other way.
target: Polyunsaturated fatty acid lipoxygenase ALOX12 (Homo sapiens) (UniProt P18054); experiment: Primary qHTS assay for inhibitors of human arachidonate 12S-lipoxygenase (ALOX12): Round 2; settings: purified 12hLO, xylenol orange hydroperoxide absorbance; series mostly up to 108 µM; activity change, negative = inhibition: at the top concentration
Outline: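 Hydroperoxide product was detected by ferrous iron/xylenol orange as the 573 to 405 nm absorbance ratio. Arachidonic acid at 40 uM (final) was turned over for 30 min at room temperature by 150 nM human 12hLO, pH 7.0 Hepes buffer, after 15 min compound preincubation.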
% is scaled to controls: 0 for no effect and ±100 for the full control effect; potency is read from the fitted curve at half-maximal effect.

Polyunsaturated fatty acid lipoxygenase ALOX12 (Homo sapiens), sequence (P18054 whole entry, looked up): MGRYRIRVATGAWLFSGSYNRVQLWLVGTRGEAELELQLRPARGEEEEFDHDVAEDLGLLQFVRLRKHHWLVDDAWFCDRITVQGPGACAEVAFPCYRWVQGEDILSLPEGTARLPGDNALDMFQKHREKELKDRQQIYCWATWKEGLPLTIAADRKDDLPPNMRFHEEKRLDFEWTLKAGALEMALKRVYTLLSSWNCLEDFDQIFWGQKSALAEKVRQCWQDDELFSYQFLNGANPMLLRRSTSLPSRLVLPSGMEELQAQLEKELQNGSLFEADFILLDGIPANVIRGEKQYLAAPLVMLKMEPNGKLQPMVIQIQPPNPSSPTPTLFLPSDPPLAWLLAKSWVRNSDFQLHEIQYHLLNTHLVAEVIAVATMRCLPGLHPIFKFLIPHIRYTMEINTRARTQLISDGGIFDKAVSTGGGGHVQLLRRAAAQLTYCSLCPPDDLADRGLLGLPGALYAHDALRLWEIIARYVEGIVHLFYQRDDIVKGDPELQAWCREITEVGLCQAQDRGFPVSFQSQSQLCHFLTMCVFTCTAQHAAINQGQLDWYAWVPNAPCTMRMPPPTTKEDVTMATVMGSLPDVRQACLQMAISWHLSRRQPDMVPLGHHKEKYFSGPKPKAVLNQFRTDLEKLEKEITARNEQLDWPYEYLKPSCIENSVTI

| SMILES | Potency | activity change, negative = inhibition |
| --- | --- | --- |
| CC1(C)[C@H](O[C@H]2O[C@H](C(=O)O)[C@@H](O)[C@H](O)[C@H]2O[C@@H]2O[C@H](C(=O)O)[C@@H](O)[C@H](O)[C@H]2O)CC[C@@]2(C)[C@H]1CC[C@]1(C)[C@H]2C(=O)C=C2[C@H]3C[C@@](C)(C(=O)O)CC[C@]3(C)CC[C@]21C | 8.63 µM (active) |  |
| C=CCc1ccc(OCC(O)CN2CCN(Cc3ccccc3)CC2)c(OC)c1 (stereo unspecified) |  | -23.6% |
| O=C(CSc1ccc([N+](=O)[O-])cn1)Nc1ccc(N2CCOCC2)c(Cl)c1 |  | -6.2% |
| Fc1ccc(N/N=C/c2ccc(-c3ccccc3)cc2)c(F)c1 | 2.24 µM (active) |  |
| COc1ccc(OC)c(NC(=O)c2nc3ccccc3nc2N2CCCC2)c1 |  | 4.4% |
| COc1ccc(C2/C(=C(/O)c3ccc(OC(C)C)cc3)C(=O)C(=O)N2CCCN2CCOCC2)cc1 (stereo unspecified) |  | -14.3% |
| N#Cc1nc(-c2ccc(S(=O)(=O)N3CCOCC3)cc2)oc1NCCN1CCOCC1 |  | 1.66% |
| S=C(NCc1ccccc1)Nc1ccc(NC(=S)NCc2ccccc2)c(Cl)c1 |  | -3.77% |
| COc1cc(C=CC(=O)O)ccc1O |  | -8.61% [at 57.4 µM] |
| Cc1cccc(-c2nc(SCc3ccc(Br)cc3)n3[nH]c(=O)cc3n2)c1 |  | -26.7% |
| O=S(=O)(NC1CC1)c1ccc2c3c(cccc13)CC2 |  | 8.58% |
| CCOC(=O)N1CCN(C(=O)c2ccc3c(=O)n(CCc4ccc(OC)c(OC)c4)c(=O)[nH]c3c2)CC1 |  | -12.7% |
| Cc1nccn1-c1ccc(NC(=O)[C@H]2O[C@@H](n3ccc(=O)[nH]c3=O)[C@H](O)[C@@H]2O)cc1 |  | -15.6% |
| C#C[C@]1(O)CC[C@H]2[C@@H]3CCC4=CC(=O)CC[C@@H]4[C@H]3CC[C@@]21CC | inactive |  |
| Cc1ccc(-c2nc(SCc3ccc(Br)cc3)n3[nH]c(=O)cc3n2)cc1 | 31.6 µM (active) |  |
| C=CCNC(=O)COc1coc(CN2CCN(Cc3ccccc3)CC2)cc1=O |  | 30.2% |
| NS(=O)(=O)c1ccc2nc(NC(=O)COc3ccccc3)sc2c1 |  | 2.54% |
| COc1ccc(-c2nc3ccccc3n2CCC(C)C)cc1OC |  | 0% |
| CC(O)CNCCOc1cccc(Oc2ccccc2)c1 (stereo unspecified) |  | -17.6% |
| COc1cc(/C=N/O)ccc1O |  | -22.4% |
| Cc1cc(C)cc(C(=O)NC2C(=O)N3C(C(=O)O)=C(CSc4nnc(C)s4)CSC23)c1 (stereo unspecified) | 39.8 µM (active) |  |
| Cc1[nH]c2ccccc2c1C(=O)C(C)Sc1ccc2c(c1)OCCCO2 (stereo unspecified) | 14.1 µM (active) |  |

| SMILES | Potency | activity change, negative = inhibition |
| --- | --- | --- |
| O=C(Nc1ccc2c(c1)OCO2)c1cc(=O)c(OCc2ccccc2F)co1 |  | 17.9% |
| CC(Sc1cc(F)ccc1F)C(=O)Nc1ccnn1C(C)C (stereo unspecified) |  | -13.5% |
| O=C(NNC1CC(=O)N(c2cccc(Cl)c2)C1=O)c1cccnc1 (stereo unspecified) |  | 6.21% |
| Oc1cc2c(cc1O)CN(C(=S)NCCc1ccc(Cl)cc1)CCC2 | 17.8 µM (active) |  |
| CCCN(C1CCS(=O)(=O)C1)S(=O)(=O)c1ccc(OC)cc1 (stereo unspecified) |  | 11.7% |
| Cc1ccc(NC2(C#N)C(=O)Nc3ccccc32)cc1 (stereo unspecified) |  | 0% |
| CCN(c1ccc(-c2csc(-c3ccccc3)n2)cc1)S(C)(=O)=O |  | 0.942% |
| N#CC1=C(N)OC2=C(C(=O)CCC2)C1c1ccc(-c2ccc(Cl)cc2Cl)o1 (stereo unspecified) | 28.2 µM (active) |  |
| Cc1cccnc1NC(=O)c1ccc2nc(C)c(C)nc2c1 |  | 14.6% |
| COc1ccc(C(=O)NCc2ccc(C)cc2)cc1S(=O)(=O)N1CCCC1 |  | 30.3% |
| CCc1ccc(N/C(N)=N/c2nc(C)cc(C)n2)cc1 |  | -18.2% |
| CC1(C)[C@H]2CC[C@@H](CNC(=O)c3ccccc3F)[C@@H]1C2 |  | 28% [at 176 µM] |
| Cc1ccc(-n2c(C3CCN(C(=O)c4ccoc4)CC3)n[nH]c2=O)cc1 |  | 54.3% |
| COc1ccc(-c2ccc3nnc(CNC(=O)C(C)Oc4ccc(Cl)cc4)n3n2)cc1 (stereo unspecified) |  | -1.11% |
| S=c1[nH]nc(-c2ccc(Cl)cc2)n1CC1CCCO1 (stereo unspecified) | 44.7 µM (active) |  |
| Cc1cc(C(=O)OCC(=O)NC(=O)c2ccccc2)c2ccccc2n1 |  | 8.94% |
| COc1cccc(CN2CCC(C(=O)NC(c3ccc4c(c3)OCO4)c3ccccn3)CC2)c1 (stereo unspecified) |  | -2.37% |
| O=C(COC(=O)Cc1ccc(F)cc1)Nc1cc(S(=O)(=O)N2CCOCC2)ccc1N1CCCC1 |  | 10.8% |
| Cc1ccc(C(=O)N2CCC(c3n[nH]c(=O)n3Cc3ccc(F)cc3)CC2)cc1 |  | 10.3% |
| O=C(CSc1nc2ccc(NC(=O)c3ccc(F)cc3)cc2s1)NC1CCCCC1 | 3.98 µM (active) |  |
| COC(=O)C(NC(C)=O)(Nc1nc2c(s1)CCCC2)C(F)(F)F (stereo unspecified) | 17.8 µM (active) |  |
| Cc1ccccc1-c1cc(=O)c2cc(NC(=O)c3ccccc3F)ccc2o1 |  | 12.3% |

| SMILES | Potency | activity change, negative = inhibition |
| --- | --- | --- |
| COc1cc(Cl)c(C)cc1NC(=O)[C@@H]1CCCN1C(=O)c1cccs1 |  | 0.484% |
| Cc1ccc(C(CNC(=O)c2cc3ccccc3oc2=O)N(C)C)o1 (stereo unspecified) |  | 8.45% |
| CCn1nc(C)cc1-c1nn2c(-c3cccc(Cl)c3Cl)nnc2s1 |  | 62.2% |
| Cc1ccc(S(=O)(=O)/N=C2\C=C(NS(=O)(=O)c3ccc(C)cc3)C(=O)c3ccccc32)cc1 | 15.8 µM (active) |  |
| CC(C)(C)NC(=O)C(=O)NN=C1CCCCCCC1 |  | 244% |
| Cc1cc2nc(/C(C#N)=C\c3ccc(OCc4ccc(F)cc4)cc3)[nH]c2cc1C |  | -13.3% |
| O=C(OCc1cn([C@@H]2C[C@H](c3ccc(Cl)cc3)N(Cc3cccs3)C[C@H]2O)nn1)c1ccccc1 |  | -2.55% |
| COc1cccc2cc(S(=O)(=O)c3ccc(Cl)c(Cl)c3)c(=O)oc12 |  | 30.9% |
| O[C@@H]1C[C@H](c2ccccc2)N(Cc2cccs2)C[C@H]1n1cc(C2CC2)nn1 |  | 0% |
| CCCCCC1CCC(C(=O)Oc2ccc(C#N)cc2)CC1 (stereo unspecified) |  | 1.66% |
| O=C(c1ccc2c(c1)OCO2)N1CCCN(C(=O)C2CC2)c2ccccc21 |  | 113% |
| CNCCC(F)(F)F | 15.8 µM (active) |  |
| Cc1ncc(-c2ccc(S(=O)(=O)Nc3ccc(F)c(F)c3)cc2)o1 |  | -25.2% |
| CCc1nnc(SCC(=O)Nc2ccccc2OC)n1-n1cccc1 |  | 0.0227% |
| CC1(c2ccccc2)N(Cc2ccccc2F)C(=O)OC12CCN(Cc1c[nH]c3ccccc13)CC2 (stereo unspecified) | 28.2 µM (active) |  |
| O=C(NC(c1ccc(-c2ccccc2)cc1)c1cnccn1)C1CCN(CCOc2ccc(Cl)cc2Cl)CC1 (stereo unspecified) | 44.7 µM (active) |  |
| CC(C)CNC(=S)NNC(=O)c1nn(C)cc1Cl |  | -17.6% |
| CCOC(=O)/C=C/c1ccc(N)cc1 |  | 0.135% |
| O=C(NCCc1ccco1)C1c2ccccc2C(=O)N(Cc2ccccc2)C12CCCC2 (stereo unspecified) |  | -28.6% |
| CNC(=O)c1ccc(-c2nc(CN3CCN(S(=O)(=O)c4ccc(C)c(C)c4)CC3)c(C)o2)cc1 |  | 20.4% |
| CN(c1ccccc1)c1cc(=O)c2ccnc(-c3ccc(CO)cc3)c2o1 |  | -12.8% [at 176 µM] |
| CC1=C[C@@H](CNCC(C)C)[C@H](C(C)C)C[C@H]1Cc1nc2c(C)cccc2[nH]1 |  | 14.2% [at 176 µM] |

Reference: PubChem BioAssay AID1671190 (National Center for Advancing Translational Sciences (NCATS), 2021)
